Values joined by “and” are separate entries in the source; they are usually repeats but may differ in a detail not shown here. Equal entries are not always repeated. A number with no mark means an inactive call. Results filed as inconclusive are left out. Active and inactive are the calls of the source. Calls come from the whole dose curve; as a rule, active = well fitted curve in the direction sought with a large enough effect in the repeat runs; inconclusive = weak or mixed curves; inactive = no such curve, though single readings can be large; an effect the other way counts as inactive or inconclusive.

A short description of assay [1]: qHTS RealTime-Glo MT Cell Viability Assay in HepG2 cells - 8 hour (AID 1224873). Note: nearly all actives have a fitted effect of over 55% in size. Note: potency is the fitted concentration of half-maximal effect. The method in brief:
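Real-time viability: cells seeded at 600 per well together with NanoLuc and cell-permeant prosubstrate, compounds added after 5 h incubation. Luminescence tracked at 0, 8, 16, 24, 32 and 40 h of exposure.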
A general note: qHTS replaces the single test concentration by a dilution series.

A short description of assay [2]: qHTS RealTime-Glo MT Cell Viability Assay in HEK293 cells - 40 hour (AID 1224874). Note: nearly all actives have a fitted effect of over 50% in size. Note: potency is the fitted concentration of half-maximal effect. Particulars: RealTime-Glo luminescence; max response: stronger effect = lower value. A digest of the protocol:
(§1)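 HEK293 cells mixed with RealTime-Glo reagents (NanoLuc plus cell-permeant prosubstrate) at 600 cells/well, preincubated 5 h at 37 C/5% CO2, then given 23 nL compound in DMSO. Nonlytic luminescence from viable cells was read at 0, 8, 16, 24, 32 and 40 h.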

The nature of assay [3]: A CellTox Green Cytotoxicity Assay to monitor cytotoxicity in HEK293 cells - 24 hour (AID 1224875). Note: nearly all actives have a fitted effect of over 45% in size. Note: potency is the fitted concentration of half-maximal effect. The method in brief: (§2)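 HEK293 cells premixed with CellTox Green dye were seeded at 600 cells/well and left 5 h at 37 C/5% CO2 before pin transfer of 23 nL compound in DMSO. Fluorescence from dye bound to dead-cell DNA was read during 40 h treatment.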
The nature of assay [4]: A CellTox Green Cytotoxicity Assay to monitor cytotoxicity in HepG2 cells - 16 hour (AID 1224876). Note: nearly all actives have a fitted effect of over 45% in size. Note: potency is the fitted concentration of half-maximal effect. A digest of the protocol: (§3)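 HepG2 cells were seeded together with the CellTox Green dye at 600 cells/well, left 5 h at 37 C/5% CO2, then given compounds in DMSO. Fluorescence from dye bound to dead-cell DNA was read repeatedly over 40 h of treatment at 37 C.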
The nature of assay [5]: A CellTox Green Cytotoxicity Assay to monitor cytotoxicity in HepG2 cells - 40 hour (AID 1224879). Note: nearly all actives have a fitted effect of over 40% in size. Note: potency is the fitted concentration of half-maximal effect. A digest of the protocol: as §3
Assay [6] is described as follows: qHTS RealTime-Glo MT Cell Viability Assay in HEK293 cells - 0 hour (AID 1224880). Note: top concentration of the series differs between compounds; nearly all actives have a fitted effect of over 45% in size. A digest of the protocol: as §1
Assay [7] can be described thus: A CellTox Green Cytotoxicity Assay to monitor cytotoxicity in HEK293 cells - 32 hour (AID 1224881). Note: nearly all actives have a fitted effect of over 40% in size. Note: potency is the fitted concentration of half-maximal effect. A digest of the protocol: as §2
Assay [8] is described as follows: A CellTox Green Cytotoxicity Assay to monitor cytotoxicity in HepG2 cells - 0 hour (AID 1224882). Note: nearly all actives have a fitted effect of over 35% in size. Note: potency is the fitted concentration of half-maximal effect. A digest of the protocol:
as §3

Assay [9] in a line: A CellTox Green Cytotoxicity Assay to monitor cytotoxicity in HEK293 cells - 8 hour (AID 1224884). Note: nearly all actives have a fitted effect of over 35% in size. Note: potency is the fitted concentration of half-maximal effect. A digest of the protocol:
as §2

Assay [10] in a line: qHTS RealTime-Glo MT Cell Viability Assay in HEK293 cells - 24 hour (AID 1224886). Note: nearly all actives have a fitted effect of over 50% in size. Note: potency is the fitted concentration of half-maximal effect. A digest of the protocol: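 Homogeneous bioluminescent viability format in HEK293 cells (600 cells/well). Following 5 h at 37 C/5% CO2, 23 nL compound was pintooled; the signal was measured repeatedly during 40 h incubation.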
Assay [11] can be described thus: qHTS RealTime-Glo MT Cell Viability Assay in HEK293 cells - 8 hour (AID 1224887). Note: nearly all actives have a fitted effect of over 50% in size. Note: potency is the fitted concentration of half-maximal effect. The method in brief: as §1
A short description of assay [12]: A CellTox Green Cytotoxicity Assay to monitor cytotoxicity in HEK293 cells - 16 hour (AID 1224888). Note: nearly all actives have a fitted effect of over 35% in size. Note: potency is the fitted concentration of half-maximal effect. A digest of the protocol: as §2
Assay [13] in a line: qHTS RealTime-Glo MT Cell Viability Assay in HepG2 cells - 0 hour (AID 1224889). Note: nearly all actives have a fitted effect of over 50% in size. The method in brief:
(§4)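 Cell number in HepG2 cultures estimated from NanoLuc luminescence generated by metabolic reduction of a prosubstrate by living cells. The homogeneous, nonlytic format allowed repeated reads at 0, 8, 16, 24, 32 and 40 h of compound exposure.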

Assay [14] is described as follows: A CellTox Green Cytotoxicity Assay to monitor cytotoxicity in HepG2 cells - 8 hour (AID 1224890). Note: nearly all actives have a fitted effect of over 45% in size. The method in brief:
as §3

Assay [15] in a line: qHTS assay to identify small molecule antagonists of the estrogen receptor alpha (ER-alpha) signaling pathway using the BG1 cell line in the presence of 0.1 nM 17-beta-estradiol - cell viability counter screen (AID 1259241). Note: nearly all actives have a fitted effect of over 40% in size. The method in brief: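 In this screen, hormone-deprived VM7Luc4E2 cells were seeded at 4,000 per well, dosed with compound and 0.1 nM estradiol final, and incubated 22 hr at 37C and 5% CO2; fluorogenic live-cell protease signal reported viability.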

Assay [16] can be described thus: qHTS RealTime-Glo MT Cell Viability Assay in HepG2 cells - 32 hour (AID 1224877). Note: nearly all actives have a fitted effect of over 55% in size. Note: potency is the fitted concentration of half-maximal effect. The method in brief: as §4
A short description of assay [17]: A CellTox Green Cytotoxicity Assay to monitor cytotoxicity in HepG2 cells - 32 hour (AID 1224883). Note: nearly all actives have a fitted effect of over 50% in size. Note: potency is the fitted concentration of half-maximal effect. A digest of the protocol:
as §3

Assay [18] is described as follows: qHTS RealTime-Glo MT Cell Viability Assay in HepG2 cells - 16 hour (AID 1224885). Note: nearly all actives have a fitted effect of over 50% in size. Note: potency is the fitted concentration of half-maximal effect. The method in brief:
as §4

A short description of assay [19]: qHTS assay to identify small molecule antagonists of the androgen receptor (AR) signaling pathway using the MDA cell line in the presence of 0.5 nM R1881 - cell viability counter screen (AID 1259242). Note: nearly all actives have a fitted effect of over 45% in size. Note: potency is the fitted concentration of half-maximal effect. A digest of the protocol:
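MDA-kb2 cells (human breast carcinoma, stably carrying MMTV-luciferase reporter) were exposed to compounds with 0.5 nM R1881 (final) for 16 hr at 37C, 0% CO2; viability then read as live-cell protease fluorescence (CellTiter-Fluor, 30 min) in the same wells.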

A short description of assay [20]: A CellTox Green Cytotoxicity Assay to monitor cytotoxicity in HepG2 cells - 24 hour (AID 1224878). Note: nearly all actives have a fitted effect of over 45% in size. Note: potency is the fitted concentration of half-maximal effect. A digest of the protocol:
as §3
% is set by controls: 0 for no effect and ±100 for the full control effect.

As for `CCCCN(CCCC)CCC(O)c1cc2c(Cl)cc(Cl)cc2c2cc(C(F)(F)F)ccc12` (stereo not given), the Potency entry in [1], in assay [3], in assay [4], in assay [6], in [7] and in assay [8] was “inactive” each time. Besides, the Potency entry in [9], in assay [10], in assay [11], in assay [12], in assay [13] and in assay [14] was “inactive” in each case. Also, the Potency entry in assay [15] is “inactive”. In assay [2], the max response was -17.9%. Further, the Potency in assay [5] was 23.9 µM (active).

As for `CC1=CP(=O)(c2ccccc2)CC1` (stereo not given), the Potency entry in assay [1], in assay [3], in assay [4], in assay [16], in assay [6] and in assay [7] was “inactive” in each case. In addition, the Potency result in [8], in assay [17], in [18], in [10], in [11] and in [12] was “inactive” throughout. The Potency result in assay [13], in assay [14], in assay [15] and in assay [19] was “inactive” each time. Also, the max response in assay [2] is 9.74%.

With `Clc1nc2ccccc2s1`, the Potency result in [1], in [3], in assay [16], in assay [20], in assay [6] and in assay [7] was “inactive” throughout. The Potency result in assay [8], in assay [17], in [9], in assay [18], in [10] and in assay [11] was “inactive” throughout. Besides, the Potency result in assay [13], in assay [14], in assay [15] and in [19] was “inactive” in each case. The max response in assay [2] was -10.6%.

Consider `C=C(C)C(=O)OCCC[Si](Cl)(Cl)Cl`, for which the Potency result in [1], in [3], in [16], in assay [20], in assay [5] and in assay [6] was “inactive” each time. Besides, the Potency result in assay [7], in [8], in assay [17], in [18], in [10] and in assay [11] was “inactive” throughout. Moreover, the Potency entry in assay [12], in [14], in assay [15] and in assay [19] was “inactive” throughout. Besides, the max response in [2] was -5.22%.

In the case of `Nc1ccc2cc3ccc(N)cc3nc2c1`, the Potency entry in assay [1], in assay [6] and in [13] was “inactive” throughout. Also, the Potency was 436 nM (active) and 2.13 µM (active) in assay [2]; 43.6 µM (active) and 21.3 µM (active) in [3]; 49 µM (active) and 21.3 µM (active) in [4]; 49 µM (active) and 21.3 µM (active) in assay [5]; 43.6 µM (active) and 21.3 µM (active) in [7]; 49 µM (active) and 23.9 µM (active) in assay [8]. In addition, the Potency in [17] was 49 µM (active) and 21.3 µM (active); in [9] it was 49 µM (active) and 21.3 µM (active); in [10], 2.45 µM (active) and 3.01 µM (active); in assay [11], 24.5 µM (active); in [12], 49 µM (active) and 21.3 µM (active).

With `N#CSCSc1nc2ccccc2s1`, the Potency in assay [1] was 49 µM (active); in [2] it was 19.5 µM (active); in [3], 11 µM (active); in assay [16] it was 30.9 µM (active); in assay [20], 43.6 µM (active); in [7], 12.3 µM (active). For the same compound, the Potency was 24.5 µM (active) in assay [17], 43.6 µM (active) in assay [18], 15.5 µM (active) in assay [10] and 21.9 µM (active) in [11]. The Potency result in assay [6], in assay [8], in assay [9], in [12], in [13] and in [15] was “inactive” in each case.

For the compound `CC(C)N=C(N)/N=C(\N)Nc1ccc(Cl)cc1`, the Potency result in assay [1], in assay [3], in assay [16], in assay [6], in assay [7] and in [9] was “inactive” throughout. Moreover, the Potency result in [18], in [12], in assay [13], in assay [14], in assay [15] and in assay [19] was “inactive” throughout. The Potency was 26.8 µM (active) in [2]; 26.8 µM (active) in assay [20]; 26.8 µM (active) in [5]; 26.8 µM (active) in assay [17]; 23.9 µM (active) in [10].

Consider `Cc1oc(-c2ccccc2)nc1CCOc1ccc(C[C@H](Nc2ccccc2C(=O)c2ccccc2)C(=O)O)cc1`, for which the Potency entry in assay [1], in [3], in [4], in [16], in assay [6] and in assay [7] was “inactive” each time. Moreover, the Potency entry in [8], in assay [9], in assay [18], in [10], in assay [11] and in [12] was “inactive” throughout. The Potency result in [13], in [14] and in [19] was “inactive” in each case. Moreover, the max response in [2] is 0.495%.

Take `CN(C)CCCN1c2ccccc2CCc2ccccc21`: the Potency result in assay [1], in [3], in assay [16], in assay [7], in assay [8] and in assay [9] was “inactive” in each case. In addition, the Potency entry in assay [18], in assay [10], in [11], in assay [14], in assay [15] and in [19] was “inactive” each time. Also, the Potency in assay [2] was 54.9 µM (active); in assay [20], 49 µM (active); in [5], 54.9 µM (active); in [17], 54.9 µM (active).

Consider `O=C(Nc1ccc(Cl)cc1)Nc1ccc(Cl)c(C(F)(F)F)c1`, for which the Potency entry in assay [1], in [3], in [4], in assay [6], in [8] and in assay [9] was “inactive” each time. Also, the Potency entry in [12], in [13], in [14] and in assay [15] was “inactive” each time. The Potency is 5.35 µM (active) in [2]; 19 µM (active) in [5]; 19 µM (active) in assay [17]; 5.35 µM (active) in [10]; 11.9 µM (active) in [19].

As to `ClC/C=C\CCl`, the Potency entry in assay [1], in assay [3], in assay [4], in assay [16], in [5] and in [6] was “inactive” each time. For the same compound, the Potency entry in [7], in assay [8], in [17], in [10], in [11] and in assay [12] was “inactive” throughout. For the same compound, the Potency entry in [13], in assay [14], in assay [15] and in [19] was “inactive” throughout. Also, the max response in assay [2] is -46.5%.

As to `CCCCOC(=O)C(C)CC` (stereo not given), the Potency result in assay [1], in assay [3], in assay [16], in assay [20], in assay [5] and in assay [6] was “inactive” each time. Also, the Potency result in assay [7], in assay [8], in [17], in assay [9], in assay [18] and in assay [10] was “inactive” in each case. Also, the Potency result in assay [11], in assay [12], in [13], in [14] and in assay [19] was “inactive” each time. In addition, the max response in [2] is 1.36%.

(Values after PubChem BioAssay (Tox21).)
